# CHX counter – affects cycloheximide protein synthesis inhibition readout, counter-screen | cell reporter, cycloheximide protein synthesis inhibition counterscreen | max response, % | 300,000 compounds, 12% hits; in the data active = max response mostly above about 13%, no sharp cut-off; inactive = mostly below about 14%; note: read at 38.3 µM for the half of the compounds with a filed dose; 0% is about no effect
# AmpC detergent – inhibitors of E. coli AmpC beta-lactamase with detergent | 370,000 compounds, 0.041% hits | Potency, µM (titrated, usually from 114 µM), for the others: top-dose activity change, negative = inhibition, hits mostly inhibitors | AmpC hydrolysis of nitrocefin, absorbance 480 nm, 0.01% Triton | P00811;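 note: potency is the fitted concentration of half-maximal effect; 0% = no-compound wells and -100% = no-enzyme wells; nearly all actives have a fitted effect of over 25% in size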
# Target sequence (P00811 whole entry, looked up): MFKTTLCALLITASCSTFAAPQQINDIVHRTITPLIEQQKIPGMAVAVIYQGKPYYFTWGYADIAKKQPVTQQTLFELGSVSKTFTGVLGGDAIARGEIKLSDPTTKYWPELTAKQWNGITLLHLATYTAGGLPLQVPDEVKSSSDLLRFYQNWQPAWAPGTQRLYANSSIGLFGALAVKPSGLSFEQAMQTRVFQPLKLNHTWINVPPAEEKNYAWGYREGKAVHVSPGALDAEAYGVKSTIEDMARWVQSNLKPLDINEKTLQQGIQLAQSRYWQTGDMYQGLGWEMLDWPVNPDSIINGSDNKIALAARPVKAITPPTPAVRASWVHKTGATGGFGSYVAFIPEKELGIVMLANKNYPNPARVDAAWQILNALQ
#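 AmpC (5.3 nM in the dispensed reagent) in 20 mM phosphate pH 7.0 with 0.01% (detergent screen) or 0.0001% Triton X-100 was preincubated with compounds for 15 min at room temperature. Nitrocefin was then added from an 800 uM solution, and hydrolysis was followed at 480 nm.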
# NS1 function inh – inhibitors of influenza NS1 protein function; Potency, µM (highest dose often 46.1 µM), without a hit: at the highest dose activity, positive = more growth; 270,000 compounds, 0.4% hits; calls by dose curve; note: potency is the fitted concentration of half-maximal effect; actives are rising curves; nearly all actives have a fitted effect of over 50% in size
#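 A cell-based growth assay was used: compounds that relieve NS1-induced slow growth of budding yeast raise OD600. Assay medium was yeast nitrogen base with ammonium sulphate and -URA supplement, pH 6.0, with 2% galactose.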
# AmpC inh no detg – AmpC beta-lactamase inhibition without detergent. Potency, µM (top dose mostly 57.1 µM), without a hit: at the highest dose activity change, negative = inhibition, hits mostly inhibitors. 330,000 compounds, 0.52% hits. AmpC nitrocefin hydrolysis, absorbance 480 nm, 0.0001% Triton. P00811;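 note: potency is the fitted concentration of half-maximal effect; plate controls were no compound for no effect and no enzyme for full effect; nearly all actives have a fitted effect of over 20% in size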
#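 AmpC (5.3 nM in the dispensed reagent) in 20 mM phosphate pH 7.0 with 0.01% (detergent screen) or 0.0001% Triton X-100 was preincubated with compounds for 15 min at room temperature. Nitrocefin was then added from an 800 uM solution, and hydrolysis was followed at 480 nm.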
# Shiga inhibitor – Shiga toxin inhibition; Vero cells, Shiga toxin protein synthesis inhibition reporter; AID 2315; inhibition, % at 38.7 µM; 290,000 compounds, 9.2% hits; in the data active = inhibition mostly above about 28%, no sharp cut-off; inactive = mostly below about 43%; note: 0% is about no effect
# Numbers without * were called inactive; ? = inconclusive; . = not tested or not shown. This excerpt belongs to a sample that is enriched for hits. Unless noted, calls come from the whole dose curve; as a rule, active = well fitted curve in the direction sought with a large enough effect; inconclusive = small, poorly fitted or top-dose-only effect, or another doubt; inactive = no such curve, though single readings can be large; an effect the other way counts as inactive or inconclusive.
SMILES,CHX counter,AmpC detergent,NS1 function inh,AmpC inh no detg,Shiga inhibitor
CCOC(=O)c1ccc(NC(=O)N2CCN(CCc3ccccc3)CC2)cc1,20.1*,?,-3.8%,72.7%,12.3
Cc1c(C)c2ccc(OCC(=O)Nc3nccs3)cc2oc1=O,44.9*,-1.1%,-5.9%,-12.9%,77.6*
Cc1nnc(NC(=O)CCCCCN2C(=O)C3C4C=CC(C4)C3C2=O)s1 (stereo not drawn),-3.8,?,-1.1%,6.31µM*,-3.2
O=C(CN1C(=O)CSc2ccccc21)Nc1ccc2c(c1)OCCO2,29.2*,-1.9%,-2.7%,-29.3%,54.1
O=C1NCCN/C1=C\C(=O)c1ccccc1,32.5*,-7.3%,12.3%,-3.1%,26.3
CC(=O)Nc1cccc(-c2csc(Nc3cc(C)ccn3)n2)c1,41.4*,-6.5%,-15.3%,-4.9%,126.6*
CN(C)c1ccc(CNC(=O)C2CCN(S(=O)(=O)c3cn(C)cn3)CC2)cc1,.,14.5%,.,.,.
Cc1cccc(-n2ccnc2SCC(=O)Nc2cccc3ccccc23)c1,.,9.6%,.,.,.
CCCSc1ncc(Cl)c(C(=O)Nc2ccc(S(=O)(=O)N3CCCCC3C)cc2)n1 (stereo not drawn),.,11.8%,.,.,.
CCCCOc1ccc(CNC(=O)C2CCCN(c3nnc(-n4c(C)ccc4C)s3)C2)cc1 (stereo not drawn),.,-1.1%,.,.,.
Cc1cccc(C(=O)Nc2sc3c(c2C(=O)NC(C)C)CCCC3)c1,.,3.5%,.,.,.
C/C(=N/N=C/c1ccccc1O)c1ccccc1O,43.4*,-11.0%,-5.8%,-21.1%,89.0*
CCOc1cc(/C=N/Nc2cccc(C(=O)O)c2)ccc1OC(=O)c1ccccc1,61.5*,4.6%,9.5%,-17.7%,185.7*
COc1ccc(OC)c(NC(=O)c2ccc3c(=O)n(CCc4ccccc4)c(=S)[nH]c3c2)c1,3.4,?,3.0%,-19.1%,10.8
CN(c1ccccc1)S(=O)(=O)c1ccc(C(=O)Nc2nccs2)cc1,-1.3,?,20.0%,5.1%,-7.9
Cc1ccc(NC(=O)CN2C(=O)C3C4C=CC(C4)C3C2=O)cc1 (stereo not drawn),16.1,-0.2%,-2.0%,-16.3%,9.9
O=C(CSc1nnc(-c2ccco2)n1Cc1ccccc1)c1ccccc1,38.3*,-3.9%,-23.8%,14.8%,72.0*
COc1ccc(/C=C/C(=O)N2CCC(c3nc4ccccc4o3)CC2)cc1,.,1.0%,.,.,.
COc1cc(Cl)c(C)cc1Nc1ncccn1,-2.1,-11.4%,-0.4%,-0.2%,3.8
CNC(=S)NNC(=O)c1ccccc1Br,0.4,?,5.9%,-8.1%,-10.4
COc1ccc(/C=C2\CCc3ccccc3C2=O)cc1OC,52.1*,-1.6%,-73.3%,46.0%,139.0*
O=C(CN1C(=O)COc2ccccc21)Nc1ccc2c(c1)OCCO2,11.9,-6.6%,7.0%,-26.4%,31.7
O=C(NNC(=S)Nc1ccccc1C(F)(F)F)C1CC1,2.2,-9.5%,4.0%,-8.4%,12.5
NS(=O)(=O)c1ccc(NC(=O)/C=C/c2cccs2)cc1,11.4*,3.5%,-2.9%,-17.6%,35.2
Cc1ccc(CNc2ccc(-c3nc(C(C)C)no3)cc2[N+](=O)[O-])cc1,.,-6.9%,.,.,.
SMILES,CHX counter,AmpC detergent,NS1 function inh,AmpC inh no detg,Shiga inhibitor
Cc1cccc(Nc2nc(-c3ccccn3)cs2)n1,36.7*,?,-54.5%,-20.6%,63.1*
Cc1nn(C(C)C(=O)Nc2ccc3c(c2)OCO3)c(C)c1[N+](=O)[O-] (stereo not drawn),3.7,-3.7%,1.2%,-22.8%,73.6
COc1ccc(NC(=O)Cn2c(=O)n(Cc3ccc4c(c3)OCO4)c(=O)c3ccc(C(=O)NC4CCCCC4)cc32)cc1,.,-7.5%,.,.,.
CCC(CC)C(=O)Nc1nnc(CCc2ccccc2)s1,9.1,?,-17.1%,-26.3%,-1.0
O=C(Nc1ccc(Cc2ccncc2)cc1)c1ccco1,24.0*,-15.5%,-14.1%,2.3%,81.4*
Cc1ccc(/C=C/C(=O)N2CCc3ccccc3C2)cc1,11.4*,0.5%,-55.3%,-7.4%,12.3
Cc1ccc(C(=O)COC(=O)CN2C(=O)C3C4CC(C(Br)C4Br)C3C2=O)cc1 (stereo not drawn),-5.5,0.7%,1.4%,30.4%,-5.1
O=C(CN1CC(c2ccccc2)CC1=O)OCc1ccccc1F (stereo not drawn),44.3*,-3.1%,10.4%,-2.2%,97.4*
N#CC1(NC(=O)COc2cccnc2[N+](=O)[O-])CCCCC1,.,?,.,-4.8%,.
CCNC(=O)CN(c1ccc(Oc2ccccc2)cc1)S(=O)(=O)c1ccccc1,-0.9,1.8%,5.9%,68.3%,-28.3
Cc1cc(C(=O)Nc2ccccc2C)on1,0.2,-11.8%,10.2%,-2.3%,-1.9
CSc1cccc(NC(=O)CNC(=O)C2CCCCC2)c1,-2.9,5.4%,-3.2%,-13.3%,4.4
O=C(Nc1ccc(-c2csc(-c3ccccc3)n2)cc1)c1ccccc1,-1.5,0.2%,-11.0%,-31.8%,-10.3
CCN(CC)CCOC(=O)c1ccc(Nc2c3c(nc4ccccc24)CCC3)cc1,.,-0.7%,.,.,.
CC(/C=N/NC(=O)CSc1nc(C)cc(C)n1)=C\c1ccccc1,-4.7,-2.9%,-6.8%,-14.0%,-10.6
O=c1c(-c2ccccc2)nc(-c2ccccc2)cn1O,21.3*,1.3%,-33.7%,-25.7%,19.3
CC1=C(C(=O)Nc2ccc(F)cc2F)C2(CCN(C(C)C)CC2)OC1=O,.,2.1%,.,.,.
CCOC(=O)c1cc2c(=O)n3cccc(C)c3nc2n(Cc2ccco2)c1=NC(=O)c1cccnc1,6.4,-4.9%,?,8.0%,32.8*
CCC(=O)Nc1ccc(C(=O)OCC(=O)c2cccs2)cc1,31.1*,3.2%,-6.5%,-13.0%,55.5*
COC(=O)CSc1nc2sc3c(c2c(=O)n1-c1ccc(C)cc1)CC(C(C)C)OC3 (stereo not drawn),.,3.4%,.,.,.
O=C(O)CC1Sc2ccccc2NC1=O (stereo not drawn),-8.7,-8.4%,-1.5%,-26.9%,-4.3
Cc1ccc(S(=O)(=O)N[C@@H](C)C(=O)OCC(=O)N2c3ccccc3NC(=O)C2(C)C)cc1,.,-4.1%,.,-11.8%,.
CC(Oc1ccc(Cl)cc1Cl)c1nc(-c2ccc(NC(=O)c3ccccn3)cc2)no1 (stereo not drawn),27.7*,-7.2%,-4.5%,-20.6%,71.4*
CCOC(=O)NC1(NC(C)C)Oc2ccccc2O1,10.1,-6.2%,1.0%,-20.0%,48.5
CCOC(=O)C1=NN(C(=O)c2ccc(OC)cc2)C(O)(c2ccc(Cl)cc2)C1 (stereo not drawn),-0.6,-12.9%,-11.1%,-19.0%,18.7
Cc1[nH]n(-c2nc(-c3cccc([N+](=O)[O-])c3)cs2)c(=O)c1C,36.7*,?,15.2%,?,53.6*
C[C@H](NCc1ccccc1)c1ccccc1,-10.7,.,.,.,-9.7
O=C(C=C=Nc1ccccc1)C(=O)N=C=Cc1ccccc1,24.1*,3.8%,0.4%,-29.6%,71.7*
Cc1ccc(/C=C/C(=O)N2CCCN(C(=O)/C=C/c3ccc(C)cc3)CC2)cc1,16.3*,?,-6.5%,97.9%,34.5
N#C/C(=C\c1ccc(F)c(F)c1)C(=O)NC1CCCCC1,-0.7,-13.9%,-2.3%,-22.8%,-13.1

# Source: PubChem
